This is one part of a sample in which hits are shown more often than they occur.
AMPAR-TARP mod = modulators of AMPA receptor GluA2-stargazin complexes; O88602+P19491; calls only at 30 µM; HEK293 GluA2+stargazin, membrane potential dye (FDSS), glutamate EC50; hits were called plate by plate, in both directions; AID 1259245; hit rate 3.5% among 40,000;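 active = any of four per-well response measures lying three or more SD from its plate-wide compound average, in either direction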
GIRK2 activator = GIRK2 channel activators by thallium flux. activation (% efficacy), % for hits at 37.5 µM. 34,000 tested, under 10 active. HEK293 GIRK2/NPY4 cells, thallium flux fluorescence;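 active = primary screen hit, no activity in plain HEK293 cells, and in GIRK2-only cells above 5% efficacy rising with concentration; inactive = the rest, including fluorescent compounds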;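 also: efficacy is normalized control-subtracted fluorescence 15 s after thallium addition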
Target sequence (P48051 whole entry, looked up): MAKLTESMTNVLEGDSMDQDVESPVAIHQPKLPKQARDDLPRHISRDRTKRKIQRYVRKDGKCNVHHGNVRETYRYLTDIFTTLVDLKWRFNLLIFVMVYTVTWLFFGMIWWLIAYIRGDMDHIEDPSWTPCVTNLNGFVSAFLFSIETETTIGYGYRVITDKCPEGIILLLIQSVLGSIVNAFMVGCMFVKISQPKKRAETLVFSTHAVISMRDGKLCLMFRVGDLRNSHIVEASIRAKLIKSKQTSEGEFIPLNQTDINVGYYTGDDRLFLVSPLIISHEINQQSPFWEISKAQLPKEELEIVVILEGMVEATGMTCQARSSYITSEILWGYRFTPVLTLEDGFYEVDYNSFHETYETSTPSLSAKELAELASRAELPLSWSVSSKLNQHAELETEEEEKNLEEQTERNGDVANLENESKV
Of the large screens only hits and unclear results are named; the others gave an inactive call.

COc1ccc(NC(=O)N2CCN(c3ccc(Nc4ccncc4)nn3)CC2)cc1OC	none
COc1cc(C)c(Cl)cc1S(=O)(=O)NC(C)(C)C	none (no result: GIRK2 activator)
CCCOc1ccc(S(=O)(=O)Nc2ccc3c(c2)NC(=O)C(C)(C)CO3)cc1	AMPAR-TARP mod active (no result: GIRK2 activator)
Cc1ccc(C)c(OCC(=O)Nc2ccc(N3CCOCC3)cc2)c1C	none (no result: GIRK2 activator)
CC(C)(C)C(=O)Nc1sc2c(c1C#N)CCN(Cc1ccccc1)C2	AMPAR-TARP mod active
Cc1nc(-n2cccc2)sc1C(=O)N1CCC(NC(=O)OC(C)(C)C)CC1	none
O=C1/C(=C/c2ccccc2F)Oc2cc(O)ccc21	none (no result: GIRK2 activator)
O=S(=O)(NCC(O)c1ccc(C(F)(F)F)cc1)c1ccc(OC(F)(F)F)cc1 (stereo unspecified)	AMPAR-TARP mod active (no result: GIRK2 activator)
COc1cccc2cc(C(=O)Nc3nnc(-c4cc(C)nn4C)o3)oc12	AMPAR-TARP mod active
COc1ccc(OC)c2sc(N(CCN3CCOCC3)C(=O)c3ccn(C)n3)nc12	none
O=C(/C=C/c1cccc([N+](=O)[O-])c1)N(CCN1CCOCC1)c1nc2ccc(F)cc2s1	AMPAR-TARP mod active (no result: GIRK2 activator)
CCN1C(=O)Cc2cc(NC(=O)NCCc3ccc(OC)cc3)ccc21	none
COc1cccc(S(=O)(=O)NCC(O)(c2ccccc2)C2CC2)c1 (stereo unspecified)	none
O=C(c1ccco1)N1CCC(Cn2cccn2)CC1	none
COc1ccc(CCS(=O)(=O)NCC(O)c2ccc(C(F)(F)F)cc2)cc1 (stereo unspecified)	AMPAR-TARP mod active
CN(C)CCCN(C(=O)c1ccno1)c1nc2ccc(Cl)cc2s1	none (no result: AMPAR-TARP mod)
CC(C)S(=O)(=O)c1ccc(CC(=O)N2CCC(c3ccsc3)CC2)cc1	AMPAR-TARP mod active
COc1ccc(-c2noc(C3CC(=O)N(c4ccc(C)cc4)C3)n2)cc1OC (stereo unspecified)	none
c1ccc2c(N3CCOCC3)nnc(N3CCOCC3)c2c1	none
COCCOC(=O)C1=C(C)NC(=O)NC1c1ccc(OCc2ccccc2)cc1 (stereo unspecified)	none (no result: GIRK2 activator)
CN1CCN(c2nc3c(c(=O)n(C)c(=O)n3C)n2CC(O)COc2ccccc2)CC1 (stereo unspecified)	AMPAR-TARP mod active (no result: GIRK2 activator)
COc1ccc(S(=O)(=O)CC(=O)N(Cc2ccccc2)Cc2ccccc2)cc1	none
O=C(Nc1nccs1)c1ccc(-c2ccccc2C(F)(F)F)o1	none (no result: GIRK2 activator)
O=C(c1ccc(=O)[nH]n1)N1CCN(Cc2ccccc2)CC1	none
c1ccc(N2CCN(c3nc(NCc4ccco4)c4ccccc4n3)CC2)cc1	none (no result: GIRK2 activator)
CCOC(=O)Cn1c(-c2ccccc2)cn2c3c(=O)n(C)c(=O)n(C)c3nc12	none (no result: GIRK2 activator)
COc1cccc(-c2nnc3ccc(OCCNC(=O)Nc4cccc(C)c4)nn23)c1	none
COc1ccc(-c2noc(-c3cc(-c4ccco4)n[nH]3)n2)c(OC)c1	none
COC(=O)c1sccc1S(=O)(=O)N(CC(=O)Nc1ccc(OC)cc1)c1ccc(Cl)cc1	AMPAR-TARP mod active
O=C(NCc1cccs1)NCc1cnn2ccccc12	none (no result: AMPAR-TARP mod)
CN1CCN(c2nc(N3CCOCC3)c3ccccc3n2)CC1	AMPAR-TARP mod active (no result: GIRK2 activator)
COc1ccc(C(=O)Nc2nnc(-c3cc4cccc(OC)c4o3)o2)cc1OC	AMPAR-TARP mod active (no result: GIRK2 activator)
CC1(C)N=C(SCC(=O)Nc2ccc(F)cc2F)C(c2ccc(Cl)cc2)=N1	AMPAR-TARP mod active
CSc1ccccc1NC(=O)C(=O)NCC1CCN(Cc2cc(C)oc2C)CC1	AMPAR-TARP mod active
Cc1cc(NC(=O)C(=O)NCC(=O)N2CCOC(c3ccccc3)C2)no1 (stereo unspecified)	none (no result: AMPAR-TARP mod)
COCCN1CCC(CNS(=O)(=O)c2ccc(C)s2)CC1	none
COc1cccc(C(=O)NCC(O)(c2cccs2)C2CC2)c1OC (stereo unspecified)	none
O=C(c1ccc([N+](=O)[O-])s1)N(CCN1CCOCC1)c1nc2c(F)cccc2s1	none
CCOCCn1c(=O)c2c(nc3n(-c4ccc(C)cc4)c(C)c(C)n23)n(C)c1=O	none (no result: GIRK2 activator)
Cc1cccc2sc(N(CCN3CCOCC3)C(=O)c3ccc([N+](=O)[O-])o3)nc12	AMPAR-TARP mod active
CC(=O)Nc1ccc(NC(=O)c2ccc(=O)n(Cc3ccccc3Cl)c2)cc1	none
COc1ccc(CCC(=O)Nc2cccc(-n3c(C)nc4ccccc4c3=O)c2)cc1	AMPAR-TARP mod active (no result: GIRK2 activator)
Cc1ccc(N2CCCCn3c2nc2c3c(=O)n(C)c(=O)n2C)cc1	none
CCNc1cc(C)nc(NCCNC(C)=O)n1	none (no result: AMPAR-TARP mod)
COC(=O)c1sccc1S(=O)(=O)N(CC(=O)Nc1ccc(OC)cc1)c1ccccc1	none
O=C(/C=C/c1ccccc1Cl)Nc1ccc2c(c1)C(=O)N1CCCCC1CCO2 (stereo unspecified)	none
CC(C)N1CCc2c(sc(NC(=O)c3ccn(C)n3)c2C(N)=O)C1	none
CC(C)CCn1c(C2CC(=O)N(Cc3ccccc3)C2)nc2ccccc21 (stereo unspecified)	AMPAR-TARP mod active (no result: GIRK2 activator)
Cc1c(C)n2c3c(=O)n(CC(N)=O)c(=O)n(C)c3nc2n1CCCn1ccnc1	AMPAR-TARP mod active
CCc1nc2ccccc2n1CCOc1ccccc1	none (no result: GIRK2 activator)
Cc1ccc(N2C(=O)CCS2(=O)=O)cc1S(=O)(=O)NCCc1c[nH]c2ccccc12	none
O=C(Nc1ccc2c(c1)CN(C(=O)c1ccccc1)CC2)C1CC(=O)N(c2ccc(F)cc2)C1 (stereo unspecified)	none
CC(C)(C)n1ncc2c(=O)n(NC(=O)c3cc([N+](=O)[O-])ccc3Cl)cnc21	none
Cc1nc(NCCNC(=O)Nc2cccc(C)c2C)cc(N2CCOCC2)n1	none (no result: AMPAR-TARP mod)
COc1ccc(-n2nc3c(c2NC(=O)C(=O)N2CCCC2)CSC3)cc1	AMPAR-TARP mod active
CSCCn1c(=NC(=O)c2cc(C)no2)sc2cc3c(cc21)OCCO3	AMPAR-TARP mod active
COC(=O)c1sccc1S(=O)(=O)N(CC(N)=O)c1ccc(C)cc1	none
CCOCC(=O)Nn1cnc2c(cnn2C(C)(C)C)c1=O	AMPAR-TARP mod active (no result: GIRK2 activator)
COc1ccccc1CNC(=O)C(=O)Nc1ccc(Cl)c(N2CCCS2(=O)=O)c1	none
Cc1ccc(Cl)cc1NC(=O)CC1=NS(=O)(=O)c2ccccc2N1	none
O=C(Nc1ccc2c(c1)CN(C(=O)C1CC1)CC2)c1ccc2nsnc2c1	AMPAR-TARP mod active
COc1ccc(CNC(=O)C(=O)NCC2OCCCN2S(=O)(=O)c2ccc(OC)c(C)c2)cc1 (stereo unspecified)	none (no result: GIRK2 activator)
O=C(c1ccc([N+](=O)[O-])o1)N(CCN1CCOCC1)c1nc2c(F)cccc2s1	AMPAR-TARP mod active
COc1ccc(S(=O)(=O)N2CCCCC2CC(=O)NCc2ccc(Cl)cc2)cc1 (stereo unspecified)	none (no result: GIRK2 activator)
COc1ccc(C(=O)Nc2ccc(N3CCCCC3=O)c(C)c2)cc1	none
CN(C1CCCC1)S(=O)(=O)c1ccc(C(=O)Nc2nc3cc4c(cc3s2)OCO4)cc1	none (no result: GIRK2 activator)
COCC(C)(O)CNC(=O)c1cccn(C)c1=O (stereo unspecified)	AMPAR-TARP mod active
Cc1c(C)n2c3c(=O)n(CC(=O)OCc4ccccc4)c(=O)n(C)c3nc2n1-c1ccc(F)cc1	none (no result: GIRK2 activator)
COc1ccccc1N1CCCn2c1nc1c2c(=O)n(Cc2ccc(F)cc2)c(=O)n1C	none (no result: GIRK2 activator)
COc1ccc(Cl)cc1C(=O)NCC(O)(c1ccccc1)C1CC1 (stereo unspecified)	AMPAR-TARP mod active (no result: GIRK2 activator)
O=C1CC(NC(=O)c2ccccc2Oc2ccccc2)CN1 (stereo unspecified)	AMPAR-TARP mod active (no result: GIRK2 activator)

Assay outcomes (PubChem BioAssay)
